Assay results reported in PubChem BioAssay AID1159580 (chemical genetic matrix, 2015).
About 2,000 (36%) of roughly 5,500 compounds were called active. Inconclusive results (about 18%) are left out. Cut-off read from the data, not from the text of the source: active = normalized growth mostly below about 0.91 (no sharp cut-off); inconclusive = no clear call, values can overlap the other calls; inactive = mostly above about 0.92. The list shows a part of the results.

Assay: chemical genetic growth profiling, strain panel (AID 1159580);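 note: tested at 20 µM; growth read once vehicle control cultures reached saturation at 30 °C; 1 = growth at the plate median or of vehicle wells; lower values mean less growth of the strain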
Conditions: S. cerevisiae deletion strains, growth OD

Measured: normalized growth

CC(C)CCCC(C)N (configuration not stated)
inactive: locus YAL021C, strain ccr4, hits give low values 1.03 | locus YAL026C, strain drs2, hits give low values 1.02 | locus YAL030W, strain snc1, hits give low values 1.02 | locus YBL061C, strain skt5, hits give low values 1.02 | locus YBR009C, strain hhf1, hits give low values 1.02 | locus YBR023C, strain chs3, hits give low values 1.03 | locus YBR171W, strain sec66, hits give low values 1.05 | locus YBR231C, strain swc5, hits give low values 1.02 | locus YBR279W, strain paf1, hits give low values 1.02 | locus YCL011C, strain gbp2, hits give low values 1.04 | locus YCL016C, strain dcc1, hits give low values 1.02 | locus YCL061C, strain MRC1, hits give low values 1.01 | locus YCL069W, strain vba3, hits give low values 1.03 | locus YCR088W, strain abp1, hits give low values 1.03 | locus YDL005C, strain med2, hits give low values 1.04 | locus YDL040C, strain nat1, hits give low values 1.02 | locus YDR001C, strain nth1, hits give low values 1.02 | locus YDR069C, strain doa4, hits give low values 1.04 | locus YDR137W, strain rgp1, hits give low values 0.99 | locus YDR159W, strain sac3, hits give low values 0.97 | locus YDR195W, strain ref2 1.03 | locus YDR297W, strain sur2, hits give low values 1.02 | locus YDR334W, strain swr1, hits give low values 1.03 | locus YDR335W, strain msn5, hits give low values 1.04 | locus YDR392W, strain spt3, hits give low values 0.963 | locus YEL003W, strain gim4, hits give low values 1.02 | locus YEL037C, strain rad23, hits give low values 1.04 | locus YEL061C, strain CIN8 (second series), hits give low values 1.01 | locus YER015W, strain faa2, hits give low values 1.02 | locus YER016W, strain bim1, hits give low values 1.05 | locus YER111C, strain swi4, hits give low values 1.04 | locus YER155C, strain BEM2 (second series), hits give low values 1.03 | locus YFR010W, strain ubp6, hits give low values 1.01 | locus YGL167C, strain pmr1, hits give low values 1.03 | locus YGL173C, strain kem1, hits give low values 1.01 | locus YGL227W, strain vid30, hits give low values 1.04 | locus YGL240W, strain doc1, hits give low values 0.983 | locus YGL253W, strain hxk2, hits give low values 1.04 | locus YHR013C, strain ard1, hits give low values 1.03 | locus YHR027C, strain rpn1, hits give low values 1.02 | locus YHR142W, strain chs7, hits give low values 1.05 | locus YJL092W, strain hpr5, hits give low values 1.02 | locus YJL095W, strain BCK1 (second series), hits give low values 1.03 | locus YJL115W, strain asf1, hits give low values 1.03 | locus YJL129C, strain trk1, hits give low values 1.04 | locus YJL154C, strain vps35, hits give low values 1.03 | locus YJL164C, strain tpk1, hits give low values 1.03 | locus YJL166W, strain qcr8, hits give low values 1.02 | locus YJL187C, strain SWE1, hits give low values 1.02 | locus YKL160W, strain elf1, hits give low values 1.03 | locus YKR026C, strain gcn3, hits give low values 1.02 | locus YKR091W, strain srl3, hits give low values 1.01 | locus YLL001W, strain dnm1, hits give low values 1 | locus YLL026W, hits give low values 1.01 | locus YLL041C, strain sdh2, hits give low values 1.03 | locus YLR027C, strain aat2, hits give low values 1.03 | locus YLR221C, strain rsa3, hits give low values 1.01 | locus YLR258W, strain gsy2, hits give low values 1.01 | locus YLR262C, strain YPT6 (second series), hits give low values 0.999 | locus YLR320W, strain mms22, hits give low values 0.977 | locus YLR342W, strain FKS1, hits give low values 1.03 | locus YLR357W, strain rsc2, hits give low values 1.06 | locus YLR370C, strain arc18, hits give low values 1.03 | locus YLR384C, strain iki3, hits give low values 1.03 | locus YML120C, strain ndi1, hits give low values 1.02 | locus YMR058W, strain fet3, hits give low values 1.01 | locus YMR125W, strain sto1, hits give low values 1.04 | locus YMR129W, hits give low values 1.02 | locus YMR205C, strain PFK2, hits give low values 1.01 | locus YMR231W, strain pep5, hits give low values 1.03 | locus YNL071W, strain lat1, hits give low values 1.03 | locus YNL209W, strain ssb2, hits give low values 1.03 | locus YNL248C, strain rpa49, hits give low values 1.07 | locus YNL322C, strain KRE1 (second series), hits give low values 1.04 | locus YNR049C, strain mso1, hits give low values 1.03 | locus YOR001W, strain rrp6, hits give low values 1.02 | locus YOR070C, strain gyp1, hits give low values 1.02 | locus YOR080W, strain dia2, hits give low values 1.03 | locus YOR083W, strain WHI5, hits give low values 0.968 | locus YOR106W, strain vam3, hits give low values 1.04 | locus YOR265W, strain rbl2, hits give low values 1.02 | locus YOR270C, strain vph1, hits give low values 1.14 | locus YOR290C, strain snf2, hits give low values 1.03 | locus YPL051W, strain arl3, hits give low values 1.02 | locus YPL078C, strain atp4, hits give low values 1.04 | locus YPL106C, strain sse1, hits give low values 1.05 | locus YPL240C, strain hsp82, hits give low values 1.03
